# Laboratory results from publication PMC5540273 (PLoS ONE, 2017).
# Experiments:
# Conditions in all cases: concentration: 1 μM, replicates: in singlicate; n = 1
# SRPK2 = tested on: SRPK2
# SRPK3 = tested on: SRPK3
# STK16 = tested on: STK16
# STK33 = tested on: STK33
# STK35 = tested on: STK35
# STK36 = tested on: STK36
# STK39 = tested on: STK39
# SYK = tested on: SYK
# SgK110 = tested on: SgK110
# TAK1 = tested on: T1, TAK1
# T1 construct: gene MAP3K7
# 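Also: KINOMEscan kinase panel screen.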
Structure (SMILES),%Inh (SRPK2) [%],%Inh (SRPK3) [%],%Inh (STK16) [%],%Inh (STK33) [%],%Inh (STK35) [%],%Inh (STK36) [%],%Inh (STK39) [%],%Inh (SYK) [%],%Inh (SgK110) [%],%Inh (TAK1) [%]
O=C(Nc1n[nH]c2nc(-c3ccco3)c(Br)cc12)C1CCN(Cc2ccccc2)C1.O=C(O)[C@H](O)[C@@H](O)C(=O)O (stereo not shown) [SB-742034],0,0,57,23,0,29,1,0,37,22
Cc1ccc(NC(=O)Nc2ccccc2F)cc1-c1ccc(C(=O)Nc2ccncc2)cc1 [GSK1398477],0,28,11,8,21,6,0,44,0,0
CS(=O)(=O)CCNCc1nc(-c2ccc3ncnc(Nc4ccc(OCc5ccccc5)c(Cl)c4)c3c2)cs1.Cl [GW582764],36,0,0,0,0,0,4,20,0,0
CCn1c(-c2c(N)noc2C)nc2cnccc21 [SB-737856],0,2,0,0,0,0,6,1,0,0
Cc1ccc(NC(=O)Nc2ccc(Cl)cc2)cc1-c1ccc(C(=O)Nc2ccncc2)cc1 [GSK1398472],0,46,0,0,0,1,0,31,10,0
COc1ccc(Nc2nccc(-c3ccc(NC(=O)c4cc5cc(F)ccc5[nH]4)cc3)n2)cc1 [GSK1229496],14,7,2,0,0,0,0,8,0,0
COC(=O)C(NC(=O)NC1CCN(c2ccnc(Nc3ccc(F)cc3)n2)C1)c1ccccc1 (stereo not shown) [GSK1379712],0,0,0,0,0,29,0,21,19,12
Fc1ccc(-c2nc3n(c2-c2ccncc2)CCS3)cc1 [GI98581],0,0,0,1,0,7,0,28,0,0
CNC(=O)c1ccc(C)c(-n2c(C)cc(OCc3ccc(F)cc3F)c(Br)c2=O)c1,0,6,3,0,0,1,0,14,0,12
COc1ccc2cc(-c3nc(-c4ccccc4C(C)C)[nH]c3-c3ccncc3)ccc2c1 [SB-660566],0,0,9,0,38,41,31,10,0,0
Cn1cncc1-c1cc2c(Nc3ccc(OCc4ccccc4)cc3)ncnc2cn1 [GW281179],0,0,4,0,0,0,12,27,0,0
O=C1NC(=O)C(c2ccc(Cl)cc2)=C1Nc1ccc(O)cc1 [SB-340867],18,0,0,0,0,11,0,4,50,0
Cc1cnc(N)c(/C=C/c2cncc(C(=O)NCCc3ccc(Cl)cc3Cl)c2)c1.Cl [GSK190937],34,0,1,5,0,28,2,22,9,0
CCc1ccc(-c2ccc3c(c2)-c2n[nH]cc2S(=O)(=O)N3C)cc1,14,0,0,0,15,0,0,19,0,0
CNc1cc(-c2ccc3c(N)n[nH]c3c2)nc(N)n1 [GSK2224810],1,0,19,0,6,0,0,7,0,26
Cc1ccccc1-c1cc(-c2c[nH]nc2-c2ccccn2)ccn1 [GW680061],3,4,0,0,0,0,10,36,0,0
Cc1cccc2c(-c3ccncn3)c(-c3ccc(F)cc3)nn12 [GW515532],0,14,0,0,27,0,0,0,0,0

Structure (SMILES),%Inh (SRPK2) [%],%Inh (SRPK3) [%],%Inh (STK16) [%],%Inh (STK33) [%],%Inh (STK35) [%],%Inh (STK36) [%],%Inh (STK39) [%],%Inh (SYK) [%],%Inh (SgK110) [%],%Inh (TAK1) [%]
c1ccc(-c2ccnc3[nH]ccc23)cc1 [SB-693578],7,0,44,0,32,0,33,0,0,11
O=C(Nc1n[nH]c2nc(-c3cccs3)c(Br)cc12)C1CC1 [SB-735297],0,8,0,0,0,12,7,10,0,6
Cn1cnc2c(N)ncnc21 [SKF-97623],10,18,0,0,19,0,2,0,0,0
COc1ccc(-c2coc3ccc(-c4nnc(C)o4)cc23)cc1,0,0,21,0,0,13,0,17,52,0
CSc1ccc(-c2nc3n(c2-c2ccncc2)CCC3)cc1 [SKF-105561],25,0,4,11,3,16,0,18,0,0
CC(C)c1cc(-c2ccc3c(N)n[nH]c3c2)nc(N)n1 [GSK2250882],0,29,21,0,0,0,0,0,0,1
CC(=O)c1c(C)c2cnc(Nc3ccc(N4CCNCC4)cn3)nc2n(C2CCCC2)c1=O,0,0,0,0,8,0,0,0,0,28
O=c1cc(N2CCOCC2)nc2n(Cc3ccccc3F)ccn12 [GSK2297428],0,0,0,0,0,0,0,21,0,0
Cn1cncc1C(=O)NC1CCN(c2ccnc(Nc3ccc(F)cc3)n2)C1 (stereo not shown) [GSK1379717],0,0,17,0,0,0,0,5,6,0
CS(=O)(=O)Cc1ccc(Nc2nccc(-c3c(-c4cccc(NC(=O)C5CCCCC5)c4)nn4ncccc34)n2)cc1 [GSK350559],0,0,12,4,9,81,37,4,0,2
CC(C)c1ccc(O)cc1Nc1ccnc2ccc(C(F)(F)F)cc12 [GW482059],0,16,0,19,0,0,0,23,0,0
COC(=O)C(Cc1ccccc1)NC(=O)NC1CCN(c2ccnc(Nc3ccc(F)cc3)n2)C1 (stereo not shown) [GSK1379714],38,0,19,8,0,31,10,34,0,0
Nc1ncnc2occ(-c3ccc4c(c3)CCN4C(=O)Cc3cc(F)ccc3F)c12 [GSK2645446],0,0,0,0,0,0,0,0,0,17
Cc1ccc(NC(=O)Nc2ccc(Cl)c(C(F)(F)F)c2)cc1-c1ccc(C(=O)Nc2ccncc2)cc1 [GSK1398470],0,23,0,6,8,37,0,13,0,0
CN1c2ccc(-c3ccc(C(N)=O)cc3)cc2-c2[nH]ncc2S1(=O)=O,8,0,1,0,12,0,3,26,0,31
O=C(Nc1n[nH]c2nc(-c3cccs3)c(Br)cc12)C1CCCC1 [SB-743341],15,20,23,1,0,1,33,5,18,38
NS(=O)(=O)c1cccc(N/C=C2\C(=O)Nc3ccc(S(=O)(=O)Cc4c(Cl)cccc4Cl)cc32)c1 [GSK398099],0,0,19,0,0,0,0,0,0,0
